Test results reported in PubChem BioAssay (NCI).
The panel holds about 79,000 compounds, 15% with a hit somewhere; the sample as a whole holds those more often. Values without a mark were called inactive. Calls of active or inactive are those of the source. Rule as the data show it: active = growth inhibition above about 70%; inactive = the rest.

Test: NCI Yeast Anticancer Drug Screen. Data for the cln2 rad14 strain (AID 165);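 also: 0% = growth equal to vehicle treated cultures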
Settings: S. cerevisiae cln2 rad14 strain, at 50.0 µM, stronger effect = higher value
In short: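 Each compound was tested on cln2 rad14 yeast. Inhibition of growth was calculated against vehicle-exposed controls.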

**Q.** With Cc1cccc(C(C)C)c1NC(=O)/C(Cc1c([N+](=O)[O-])cccc1[N+](=O)[O-])=N/NC(=O)CC#N as the compound, how does the growth inhibition read?
**A.** 11.2%

**Q.** Which growth inhibition does the source give for NC1CC(=O)C(CC2C(=O)CC(N)CC2=O)C(=O)C1 (centres undefined) here?
**A.** -1.8%

**Q.** Which growth inhibition does the source give for CC(C)c1ccc(/C=C2\CCC/C(=C\c3ccc(C(C)C)cc3)C2=O)cc1 here?
**A.** -12.2%

**Q.** For COc1cc(OC)c(OC)cc1/C=C/c1cc[n+](C)c2ccccc12, which growth inhibition is on record?
**A.** -0.8%

**Q.** Which growth inhibition does the source give for O=C(NO)c1c(F)c(F)c(C(=O)NO)c(F)c1F here?
**A.** 11%

**Q.** For COc1cc(/C=N/N=C(\N)NO)cc(Cl)c1O, which growth inhibition is on record?
**A.** -19.2%

**Q.** With [N-]=[N+]=NC(=O)c1cccc2c1Cc1ccccc1-2 as the compound, how does the growth inhibition read?
**A.** -40.9%

**Q.** For O=[S@]1Nc2cc(N=Nc3ccccc3)ccc2S1, which growth inhibition is on record?
**A.** -10.5%

**Q.** With Nc1ccc2c(c1)Cc1c-2cc(Br)c(N)c1Br as the compound, how does the growth inhibition read?
**A.** -39.2%

**Q.** Which growth inhibition does the source give for N#C/C(=C\c1ccccn1)c1ccc(Cl)cc1 here?
**A.** -17.4%

**Q.** With CC1(C)C2CCC(I)(C2)C1I (centres undefined) as the compound, how does the growth inhibition read?
**A.** -15.8%

**Q.** For CC1=Nc2ccccc2NC2(C1)C(C1COC(C)(C)O1)OC1OC(C)(C)OC12 (centres undefined), which growth inhibition is on record?
**A.** 21.5%

**Q.** For COc1ccccc1NC(=O)C1=C(C)NC(C)=C(C(=O)Nc2ccccc2OC)C1c1c(Cl)cccc1Cl, which growth inhibition is on record?
**A.** -6.05%

**Q.** With CN(C)CCOC(=O)COc1ccc(Cl)cc1 as the compound, how does the growth inhibition read?
**A.** 38%

**Q.** For Cc1ccc(C(C)(O)C2CC2)cc1 (centres undefined), which growth inhibition is on record?
**A.** 18.6%

**Q.** For CCCCCCCCCCCCCCCCCCCOc1ccc(OCCCCCCCCCC)cc1, which growth inhibition is on record?
**A.** -10.4%

**Q.** Which growth inhibition does the source give for COC(C)C(NC=O)C(=O)O (centres undefined) here?
**A.** 8.65%

**Q.** For Nc1cc(Cl)c(I)c(Cl)c1, which growth inhibition is on record?
**A.** 10.2%

**Q.** With O=C1N=C2SC(=S)NC(=S)N2NC12c1ccccc1-c1ccccc12 as the compound, how does the growth inhibition read?
**A.** 10.5%

**Q.** Which growth inhibition does the source give for CC1C(=O)CCC2C1(C)CCC1C2(C)CCC2(C)C3CC(C)(C)CCC3(C)CCC12C (centres undefined) here?
**A.** 9.2%

**Q.** With O=C(/C=C/c1ccc(Cl)c(Cl)c1)c1ccc2ccccc2c1 as the compound, how does the growth inhibition read?
**A.** -8.6%

**Q.** Which growth inhibition does the source give for CC(=O)CC(=O)CC(C)C.CC(=O)CC(=O)CC(C)C.[Cu] here?
**A.** -16.1%

**Q.** With C=CCCCC(C#N)c1ccc2c(c1)OCO2 (centres undefined) as the compound, how does the growth inhibition read?
**A.** -82%

**Q.** For C[N+](C)(C)C1CC([N+](C)(C)C)C2c3ccccc3C21 (centres undefined), which growth inhibition is on record?
**A.** -9.05%

**Q.** Which growth inhibition does the source give for COc1cc(C(=O)O)cc(O)c1OC here?
**A.** -6.25%

**Q.** For CC(O)CN(CC(C)O)c1ccc2c(c1)Cc1ccccc1-2 (centres undefined), which growth inhibition is on record?
**A.** -20.8%

**Q.** Which growth inhibition does the source give for CCCNS(C)(=O)=O here?
**A.** 3.15%

**Q.** With CC1(c2ccncc2)NC(=O)NC1=O (centres undefined) as the compound, how does the growth inhibition read?
**A.** 1.4%

**Q.** Which growth inhibition does the source give for CC1=C(C)CC2(CC1)C(=O)C1(CCC(C)=C(C)C1)C2=O (centres undefined) here?
**A.** 14.1%

**Q.** With CC1CCOCO1 (centres undefined) as the compound, how does the growth inhibition read?
**A.** 1.75%

**Q.** Which growth inhibition does the source give for O=C(Nc1ccccc1)C1CC2C=CC1C2 (centres undefined) here?
**A.** -3.9%

**Q.** For CC1(C)OCC2OC(n3cnc4c(N)nc(Cl)nc43)C(OS(C)(=O)=O)C2O1 (centres undefined), which growth inhibition is on record?
**A.** 8.7%

**Q.** Which growth inhibition does the source give for CC1(C)CC[C@]2(C(=O)O)[C@H](O)C[C@]3(C)C(=CC[C@@H]4[C@@]5(C)CC[C@H](OC6OC(C(=O)O)C(O)C(O)C6O)C(C)(C)[C@@H]5CC[C@]43C)[C@@H]2C1 (some centres undefined) here?
**A.** 92.7% (active)

**Q.** Which growth inhibition does the source give for O=C(NO)/C(CC(=O)c1ccc(O)cc1)=N\O here?
**A.** -11.2%

**Q.** Which growth inhibition does the source give for N#CC(C#N)=CNC(=S)Nc1ccc(Cl)c(Cl)c1 here?
**A.** 37.7%

**Q.** Which growth inhibition does the source give for CC(NC(=O)C(N)CC(=O)O)C(=O)OC12CC3CC(CC(C3)C1)C2 (centres undefined) here?
**A.** -0.95%

**Q.** Which growth inhibition does the source give for CCOC(=O)C(CC(Nc1ccccc1)(c1ccccc1)c1ccccc1)c1ccccc1 (centres undefined) here?
**A.** -35.5%

**Q.** For Cc1cc(N(CCC#N)CCC#N)ccc1/C=C1N=C(/C=C\c2ccccc2)OC\1=O, which growth inhibition is on record?
**A.** 12.2%

**Q.** Which growth inhibition does the source give for COc1ccc(OC)c(NC(=O)CCCC(=O)C(C#N)c2ccccc2C)c1 (centres undefined) here?
**A.** 11.2%
